Laboratory results from PubChem BioAssay (NCI).
This is part of a sample that, as a whole, favours compounds with a hit. Of some 83,000 tested, about 20% had one in any assay.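 Activity criterion: percent growth below 10, measured after cells in 96-well plates were exposed to a single compound concentration for 48 hours.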 Calls of active or inactive are those of the source.

Key:
Experiment in all cases: NCI-60 one-dose screen, 48 h (100 = growth as untreated, 0 = no growth, -100 = all killed)
Conditions in all cases: 10 µM unless noted
[1] = system: NCI-H23 lung
[2] = system: NCI-H226 lung
[3] = system: NCI-H322M lung
[4] = system: HOP-62 NSCLC
[5] = system: NCI-H460 lung
[6] = system: HOP-92 NSCLC
[7] = system: NCI-H522 lung
[8] = system: A549/ATCC NSCLC
[9] = system: 786-0 renal
[10] = system: COLO 205 colon
[11] = system: DU-145 prostate
[12] = system: K-562 leukemia
[13] = system: MALME-3M melanoma
[14] = system: MDA-MB-231 breast
[15] = system: RXF 393 renal
[16] = system: SF-268 CNS
[17] = system: SF-295 CNS
[18] = system: SF-539 CNS
[19] = system: UACC-257 melanoma
[20] = system: M14 melanoma

Measured: growth

N#CC1C(=O)NC(c2ccccc2[N+](=O)[O-])c2sc3c(F)cccc3c21 (stereo not given)
inactive: [1] 68.9% | [3] 67.2% | [4] 33.8% | [6] 82.7% | [7] 88.6% | [8] 47.2% | [9] 90% | [10] 70.1% | [11] 89.9% | [12] 35.9% | [13] 74.7% | [14] 75.6% | [15] 69.9% | [16] 86.7% | [17] 20.8% | [18] 85.7% | [20] 92.7%
active: [2] -14.9% | [5] 2.01% | [19] -37.3%

O=C(Nc1cccc(C2=NCCN2)c1)c1cccc(C(=O)Nc2cccc(C3=NCCN3)c2)c1
inactive: [1] 95.4% | [2] 90.5% | [3] 92.4% | [4] 97.1% | [5] 102% | [6] 101% | [7] 94.1% | [8] 102% | [9] 103% | [10] 99.8% | [11] 107% | [12] 96.6% | [13] 97.1% | [14] 101% | [15] 102% | [16] 96.4% | [17] 99% | [18] 95.7% | [19] 95.8% | [20] 99%

COc1ccc(NC(=S)NNc2ccc(-c3ccc(OC)c(OC)c3)nn2)cc1
inactive: [1] 106% | [2] 107% | [3] 96.7% | [4] 97.8% | [5] 99.7% | [6] 106% | [7] 97.9% | [8] 110% | [9] 101% | [10] 112% | [11] 107% | [12] 104% | [13] 112% | [14] 96.1% | [15] 120% | [16] 92.9% | [17] 101% | [18] 97.6% | [19] 103% | [20] 99.2%

N/C(=N\c1nc2ccccc2[nH]1)NC(=O)Cc1cccc2ccccc12
active: [19] 6.29%
inactive: [1] 76.5% | [2] 88.7% | [3] 85.3% | [4] 108% | [5] 84.4% | [6] 64.6% | [7] 63.7% | [8] 69.7% | [9] 70.4% | [10] 90.6% | [11] 92.8% | [12] 107% | [13] 68.3% | [14] 84.6% | [15] 92% | [16] 86.5% | [17] 98.7% | [18] 91.3% | [20] 107%

CCN(CC)CCCCCCNc1cccc2cc(Br)cnc12
active: [12] -27.8%
inactive: [1] 85.7% | [2] 108% | [3] 94.3% | [4] 118% | [5] 87.3% | [6] 71.6% | [7] 26.7% | [8] 97.8% | [9] 92.8% | [10] 89.9% | [11] 91.4% | [13] 47.9% | [14] 67.9% | [15] 91% | [16] 74.9% | [17] 84.8% | [18] 94.4% | [19] 80.7% | [20] 50.1%

NC(=O)c1cccc(-c2ccc(S(=O)(=O)Nc3ccc4c(c3)N(C(=O)C3CC3)CCC4)cc2)c1
inactive: [1] 48% | [2] 63.7% | [3] 70% | [4] 38.4% | [5] 17.1% | [6] 33.7% | [8] 50.8% | [9] 100% | [10] 43.6% | [11] 76.3% | [12] 25.6% | [13] 39.1% | [14] 46.2% | [15] 47.7% | [16] 48.8% | [17] 18% | [18] 26.3% | [19] 46.2% | [20] 95.5%
active: [7] 7.75%

N#C/C(C(=O)c1ccccc1)=C1/C(=O)Nc2ccc(F)cc21
inactive: [1] 98.4% | [2] 95.4% | [3] 108% | [4] 84.8% | [5] 106% | [6] 115% | [7] 96.6% | [8] 105% | [9] 101% | [10] 119% | [11] 110% | [12] 110% | [13] 104% | [14] 92.2% | [15] 127% | [16] 101% | [17] 102% | [18] 96.9% | [19] 103% | [20] 104%

COc1ccc(NCc2cn(-c3ccc(C(=O)O)cc3)nc2-c2ccc(C(=O)O)cc2)cc1C(F)(F)F
inactive: [1] 99.8% | [2] 98.5% | [3] 89.1% | [4] 96.6% | [5] 100% | [6] 66.6% | [7] 97.8% | [8] 99.8% | [9] 90.4% | [10] 111% | [11] 96.3% | [12] 111% | [13] 77.9% | [14] 81.8% | [15] 89.8% | [16] 99.3% | [17] 97.2% | [18] 86.7% | [19] 100% | [20] 96.9%

Cc1cc(C)c(-c2cc(O)c(-c3c(C)cc(C)cc3C)cc2O)c(C)c1
inactive: [1] 34.9% | [2] 64.4% | [3] 68.6% | [4] 47.2% | [5] 16.9% | [6] 94.3% | [8] 47.6% | [9] 30.4% | [11] 20.3% | [13] 54.9% | [14] 51.5% | [15] 18% | [16] 55.3% | [17] 30.2% | [19] 73.8% | [20] 20.7%
active: [7] -12.7% | [10] -12.8% | [12] 8.34% | [18] -25.8%

CCOc1cccc2c(NC(C)CCCN(CC)CC)c(C)cnc12 (stereo not given)
inactive: [1] 110% | [2] 103% | [3] 91.8% | [4] 98.9% | [5] 110% | [6] 97% | [7] 94.7% | [8] 91.4% | [9] 103% | [10] 77.1% | [11] 110% | [12] 101% | [13] 116% | [14] 78.7% | [15] 102% | [16] 87.6% | [17] 109% | [18] 102% | [19] 108% | [20] 104%

COc1cc(C)cc2oc3oc(=O)c(C(=O)c4cc5cc(Br)ccc5o4)cc3c(=O)c12
inactive: [1] 107% | [2] 96.7% | [3] 97.3% | [4] 104% | [5] 107% | [6] 102% | [7] 101% | [8] 102% | [9] 110% | [10] 125% | [11] 113% | [12] 103% | [13] 98.8% | [14] 105% | [15] 116% | [16] 95% | [17] 103% | [18] 96.8% | [19] 105% | [20] 100%

O=C(N/N=C/c1c(Cl)cccc1Cl)c1cccc(Nc2ccnc(C(F)(F)F)c2)c1
inactive: [1] 89.7% | [2] 78.7% | [3] 108% | [4] 86.6% | [5] 82.1% | [6] 60.5% | [7] 87% | [8] 107% | [9] 81.9% | [10] 89.4% | [11] 120% | [12] 104% | [13] 113% | [14] 76.8% | [15] 111% | [16] 125% | [17] 90.3% | [18] 92.9% | [19] 102% | [20] 80.8%

C=C(C)[C@@H]1CC[C@]2(C(=O)NCCNCCNCCN)CC[C@]3(C)[C@H](CC[C@@H]4[C@@]5(C)CCC(=O)C(C)(C)[C@@H]5CC[C@]43C)[C@@H]12
active: [1] -35.2% [100 µM] | [3] -81.1% [100 µM] | [5] -90.9% [100 µM] | [6] -65.2% [100 µM] | [7] -69.7% [100 µM] | [8] -76.5% [100 µM] | [9] -84.5% [100 µM] | [10] -47.5% [100 µM] | [11] -56.7% [100 µM] | [12] -17% [100 µM] | [13] -72.8% [100 µM] | [14] -92.4% [100 µM] | [15] -71.9% [100 µM] | [16] -38.7% [100 µM] | [17] -54.5% [100 µM] | [18] -92.7% [100 µM] | [19] -10.7% [100 µM] | [20] -62.8% [100 µM]
inactive: [2] 74.3% [100 µM] | [4] 43.1% [100 µM]

COc1cc(NCc2cn(-c3ccc(C(=O)O)cc3)nc2-c2ccc(C(=O)O)cc2)cc(OC)c1OC
inactive: [1] 107% | [2] 99.3% | [3] 93.9% | [4] 98.6% | [5] 99.9% | [6] 68.1% | [7] 101% | [8] 102% | [9] 90.8% | [10] 108% | [11] 93.8% | [12] 107% | [13] 80.8% | [14] 76.4% | [15] 105% | [16] 95.6% | [17] 102% | [18] 90.2% | [19] 99.7% | [20] 96.5%

CCCCCCSc1ncnc2nc[nH]c12
inactive: [1] 92.4% | [2] 85.5% | [3] 99.9% | [4] 95.6% | [5] 94.5% | [6] 68.3% | [7] 86.3% | [8] 96.1% | [9] 89.7% | [10] 95.2% | [11] 95% | [12] 70.7% | [13] 102% | [14] 96.8% | [15] 78.1% | [16] 96.3% | [17] 88.8% | [18] 87.4% | [19] 91.4% | [20] 97%

COc1ccc2nc3ccccc3c(NCCNCCO)c2c1
active: [1] -40.3% | [2] -10.8% | [3] -25% | [4] -6.96% | [5] -41.3% | [6] -10.7% | [7] -48.7% | [8] -27% | [9] 3.89% | [10] -75.3% | [11] -31.2% | [13] -65.5% | [14] -18.9% | [15] -63% | [16] -27.9% | [17] -18.4% | [18] -11.1% | [19] -50% | [20] -87.3%
inactive: [12] 18.9%

Cc1cccc(C[C@H](NC(=O)Nc2ccc(Cl)cc2F)C(=O)N[C@@H]2C(=O)N3C[C@H](O)C[C@H]3C(=O)N3CCN(C)C[C@H]3C(=O)N[C@@H](C)C(=O)N3C[C@H](C)C[C@H]3C(=O)O[C@H]2C)c1
inactive: [1] 35.3% | [2] 45.2% | [3] 65.7% | [4] 34.3% | [5] 27.7% | [6] 33.2% | [7] 33.2% | [8] 35.6% | [9] 66.6% | [10] 11.2% | [11] 36.3% | [12] 24.4% | [13] 42.9% | [14] 22.4% | [15] 81.7% | [16] 30% | [17] 19.7% | [18] 53.8% | [19] 22.6% | [20] 63.5%

COc1ccc(OC)c([N+](=O)[O-])c1C(=O)CNC(C)=O
inactive: [1] 105% | [2] 101% | [3] 105% | [4] 105% | [5] 107% | [6] 89.9% | [7] 95.7% | [8] 100% | [9] 103% | [10] 114% | [11] 109% | [12] 103% | [13] 112% | [14] 98.4% | [15] 101% | [16] 102% | [17] 95.2% | [18] 101% | [19] 105% | [20] 107%

CCCCN(CC)CC(CC)Nc1cc(OC)cc2cccnc12 (stereo not given)
inactive: [1] 113% | [2] 107% | [3] 110% | [4] 110% | [5] 110% | [6] 89.4% | [7] 118% | [8] 96.3% | [9] 107% | [10] 119% | [11] 110% | [12] 114% | [13] 110% | [14] 115% | [15] 122% | [16] 104% | [17] 109% | [18] 102% | [19] 92.9% | [20] 109%
